{"source": "patent US20060069055", "about": "“Delivery of polynucleotides” (published 2006)"}
{"target": "NF-kB p65/p50 heterodimer (Homo sapiens, UniProt Q04206;P19838 Q04206:1-551,P19838:1-433)", "sequence (Q04206 whole entry, chain 1 of 2)": "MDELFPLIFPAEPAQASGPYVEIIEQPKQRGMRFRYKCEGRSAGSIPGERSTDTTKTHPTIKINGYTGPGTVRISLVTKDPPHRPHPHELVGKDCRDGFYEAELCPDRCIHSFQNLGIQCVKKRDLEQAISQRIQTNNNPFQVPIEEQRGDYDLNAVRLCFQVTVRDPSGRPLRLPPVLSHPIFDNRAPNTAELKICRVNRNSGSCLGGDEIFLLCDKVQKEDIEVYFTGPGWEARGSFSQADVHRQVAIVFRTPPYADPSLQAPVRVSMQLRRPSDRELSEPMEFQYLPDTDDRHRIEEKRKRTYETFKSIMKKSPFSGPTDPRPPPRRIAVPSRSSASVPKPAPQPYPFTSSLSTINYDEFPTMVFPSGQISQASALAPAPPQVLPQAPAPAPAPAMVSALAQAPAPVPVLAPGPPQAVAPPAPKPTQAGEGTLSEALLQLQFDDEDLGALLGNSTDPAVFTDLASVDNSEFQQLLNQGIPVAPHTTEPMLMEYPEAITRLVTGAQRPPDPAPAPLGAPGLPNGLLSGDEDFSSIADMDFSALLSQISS", "sequence (P19838 1-433, chain 2 of 2)": "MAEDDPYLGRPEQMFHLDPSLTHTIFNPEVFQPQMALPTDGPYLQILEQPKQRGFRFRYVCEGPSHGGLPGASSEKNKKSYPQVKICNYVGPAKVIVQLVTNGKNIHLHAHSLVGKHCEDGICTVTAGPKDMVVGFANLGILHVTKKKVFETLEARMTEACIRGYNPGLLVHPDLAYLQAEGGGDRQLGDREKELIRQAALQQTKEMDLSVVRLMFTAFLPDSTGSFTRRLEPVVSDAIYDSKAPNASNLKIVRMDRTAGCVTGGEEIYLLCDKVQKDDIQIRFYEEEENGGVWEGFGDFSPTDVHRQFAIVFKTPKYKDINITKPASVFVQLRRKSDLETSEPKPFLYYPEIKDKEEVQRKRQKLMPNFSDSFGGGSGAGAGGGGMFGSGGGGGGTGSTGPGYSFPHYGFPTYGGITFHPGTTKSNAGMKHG", "assay": "EMSA", "settings": "protein: extract; tags: nuclear extract of LPS-stimulated THP-1 cells; dsDNA, one strand shown", "source_text": "The EMSA assay was employed to characterize oligonucleotide decoys for the NF-κB transcription factor. […] Using the above modified oligonucleotides to compete for binding for the above-mentioned NF-κB family members, it was possible to compare the binding affinity of these oligonucleotides against the high affinity radiolabeled probe and each other. This assay has also enabled the design of a decoy which selectively binds particular members of the NF-κB family. By using increasing concentrations of various oligonucleotides, it was observed that, by deleting or changing targeted residues in the binding site, it was possible to specifically decrease the binding of the decoy molecule to p50/p50 homodimers, while retaining the affinity for p65/p50 and cRel/p50 heterodimers.\nThe NF-κB gel shift assays (EMSA) were performed as follows. A double-stranded oligonucleotide containing a consensus NF-κB binding site (5′ […].GGC 3′) (SEQ ID NO: 26) was end-labeled with γ³²P-ATP using T4 Polynucleotide Kinase (Promega). One microgram of a nuclear extract prepared from LPS stimulated THP-1 cells (human monocyte cell line) was incubated with 35 fmol of radiolabeled probe in the presence or absence of competing unlabeled NF-κB double-stranded oligonucleotides (dsODN) or scrambled dsODN. The incubations were carried out at room temperature for 30 minutes in a 20 μl reaction volume composed of 10 mM Tris-HCl pH 8, 100 mM KCL, 5mM MgC12, 2mM DTT, 10% Glycerol, 0.1% NP-40, 0.025% BSA and 1 μg Poly-dIdC. The reactions were loaded onto a 6% polyacrylamide gel, subjected to electrophoresis and dried. The dried gels were imaged and quantitated using a Typhoon 8600 Phosphorlmager (Amersham) and ImageQuant software. The identity of the NF-κB proteins contained in complexes bound to the radiolabeled oligonucleotide probe were identified by pre-incubating the reactions for 5 minutes with individual antibodies specific for each member of the NF-κB family prior to the addition of the radiolabeled probe.", "units": {"IC50": "fold molar excess"}}
{"sequence": "TTGAGGACTTTCCAGGC", "IC50": 87}
{"sequence": "AGTTGAGGATTTCCAGGC", "IC50": 73}
{"sequence": "TGAGGACTTTCCAGGCTC", "IC50": 92}
{"sequence": "ATGGACTTTCCGT", "IC50": 72.5}
{"sequence": "TCGGATTTCCTC", "IC50": 74}
{"sequence": "TGAGGACTTTCCAGGC", "IC50": 93}
{"sequence": "TTGAGGACTTTCCAGGCTC", "IC50": 87}
{"sequence": "AGTTGAGGATTTCCCAGGC", "IC50": 54}
{"sequence": "TCGGACTTTCCTC", "IC50": 81}
